Assay results from PubChem BioAssay (EPA / NIEHS).
Activity calls are given as the source filed them. The calls were made as follows: active = hit-call score of the fitted dose curve at least 0.9, where 1 is the maximum; inactive = score below 0.9.

How the values were obtained:
[1] = ATG_E_Box_CIS: Attagene CIS-FACTORIAL HepG2 Assay for human Enhancer Box (E-box) (AID 2282936); settings: HepG2 E-box cis-reporter transcription, actives raise or lower the signal
How it was run: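 Transiently transfected HepG2, endogenous TF-driven reporters, 24 h dosing. Readout: RT-PCR plus capillary electrophoresis of fluorescent reporter fragments. Gain or loss of signal fitted bidirectionally against DMSO baseline.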

[2] = ATG_M_61_CIS: Attagene CIS-FACTORIAL HepG2 Assay for M61 Transcription Factor (Internal Marker) (AID 2282937); settings: HepG2 Attagene CIS-FACTORIAL M61 internal marker reporter; actives raise or lower the signal
How it was run: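 HepG2 cells transiently transfected with cis-element-driven multiple reporter transcription units, dosed for 24 h. Reporter mRNA measured by RT-PCR, 6-FAM primer-extension labelling, HpaI digestion and capillary electrophoresis; bidirectional fit versus DMSO baseline.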

[3] = ATG_EGR_CIS: Attagene CIS-FACTORIAL HepG2 Assay for human Early Growth Response 1 (EGR1) (AID 2282938); settings: HepG2 Attagene CIS-FACTORIAL EGR reporter mRNA; actives raise or lower the signal
How it was run: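 HepG2 cells transiently transfected with cis-promoter-driven multiplexed reporter transcription units; reporter mRNA measured 24 h after compound dosing by RT-PCR, 6-FAM primer extension, HpaI digestion and capillary electrophoresis. Bidirectional fit versus DMSO baseline.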

[4] = ATG_M_19_CIS: Attagene CIS-FACTORIAL HepG2 Assay for M19 Transcription Factor (Internal Marker) (AID 2282939); settings: HepG2 Attagene CIS-FACTORIAL M19 internal marker reporter; actives raise or lower the signal
How it was run: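 Transfect HepG2 with MRTU reporter library → dose chemical, 24 h → isolate total RNA, reverse-transcribe with oligo(dT) → PCR, 6-FAM label, HpaI cut (2 h, 37 C) → capillary electrophoresis. Bidirectional fit vs DMSO.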

[5] = ATG_ERE_CIS: Attagene CIS-FACTORIAL HepG2 Assay for Estrogen Response Element (ERE) (AID 2282940); settings: HepG2 ERE cis-reporter, Attagene RNA transcript; actives raise or lower the signal
How it was run: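 Transient MRTU transfection of human HepG2; cis-element promoters; 24 h dosing; total RNA → RT (oligo dT) → PCR → 6-FAM primer extension → HpaI digest → CE fluorescence. Bidirectional fit, DMSO baseline.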

[6] = ATG_Ets_CIS: Attagene CIS-FACTORIAL HepG2 Assay for human Erythroblast Transformation Specific (ETS) (AID 2282941); settings: HepG2 ETS cis-reporter transcription, actives raise or lower the signal
How it was run: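 Multiplexed reporter transcript profiling: HepG2, 24 h treatment, total RNA to cDNA, PCR, 6-FAM labelling, HpaI cut, capillary electrophoresis. Gain- or loss-of-signal fitted against DMSO.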

[7] = biological target: Hepatocyte nuclear factor 3-beta (Homo sapiens) (UniProt Q9Y261); experiment: ATG_FoxA2_CIS: Attagene CIS-FACTORIAL HepG2 Assay for human Forkhead box A2 (FOXA2) (AID 2282942); settings: HepG2 cis-reporter transcription factor activity, 24 h; actives raise or lower the signal
Chain of Hepatocyte nuclear factor 3-beta (Homo sapiens) (Q9Y261 whole entry, looked up): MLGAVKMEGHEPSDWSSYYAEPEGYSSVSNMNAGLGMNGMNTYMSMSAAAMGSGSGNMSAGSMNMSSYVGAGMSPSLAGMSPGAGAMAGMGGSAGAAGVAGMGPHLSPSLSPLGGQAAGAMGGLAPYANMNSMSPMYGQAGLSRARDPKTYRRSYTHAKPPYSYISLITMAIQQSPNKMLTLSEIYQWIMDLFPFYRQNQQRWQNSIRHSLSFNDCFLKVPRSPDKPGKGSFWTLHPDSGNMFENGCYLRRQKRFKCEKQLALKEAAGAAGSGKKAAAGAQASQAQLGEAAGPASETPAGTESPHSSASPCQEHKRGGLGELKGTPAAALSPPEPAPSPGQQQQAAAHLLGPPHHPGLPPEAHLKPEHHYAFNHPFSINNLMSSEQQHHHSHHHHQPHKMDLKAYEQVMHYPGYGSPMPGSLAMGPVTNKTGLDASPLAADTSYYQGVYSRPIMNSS
How it was run: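 HepG2 cells transiently transfected with multiple cis-regulated reporter transcription units, dosed for 24 h. Reporter mRNA measured by RT-PCR, 6-FAM labelling, HpaI digestion and capillary electrophoresis; bidirectional fitting against DMSO baseline.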

[8] = ATG_FoxO_CIS: Attagene CIS-FACTORIAL HepG2 Assay for human Forkhead box O (FoxO) (AID 2282943); settings: HepG2 Attagene cis-reporter, FoxO element, mRNA; actives raise or lower the signal
How it was run: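 Transfected HepG2 reporter cells exposed to test chemical for 24 h; reporter RNA measured by reverse transcription, PCR and fluorescent capillary electrophoresis; curves fitted for increases and decreases against DMSO.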

[9] = ATG_GATA_CIS: Attagene CIS-FACTORIAL HepG2 Assay for human GATA Binding Protein (AID 2282944); settings: HepG2 GATA cis-element reporter, Attagene multiplex mRNA; actives raise or lower the signal
How it was run: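 Transient MRTU transfection, HepG2, 24 h compound exposure. Total RNA → oligo(dT) RT → PCR → 6-FAM primer extension → HpaI cut → CE. Bidirectional fit vs DMSO.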

[10] = ATG_GLI_CIS: Attagene CIS-FACTORIAL HepG2 Assay for human Zinc Finger Protein GLI1 (AID 2282945); settings: HepG2, Attagene cis-factorial reporter mRNA, GLI element; actives raise or lower the signal
How it was run: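 Transiently transfected HepG2 cells report endogenous transcription factor activity via cis-element-driven reporter units. After 24 h compound exposure, reporter mRNA was measured by RT-PCR with capillary electrophoresis; bidirectional fitting against DMSO baseline.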

Measured: AC50

CC(C)Nc1ccc(Nc2ccccc2)cc1
active: [1] 54.8 µM
inactive: all other assays above

CCCCN(CCCC)N=O
inactive: all assays above

OCC1CO1 (stereo not given)
inactive: all assays above

CCC(C)(C)c1ccc(O)cc1
active: [5] 2.25 µM
inactive: all other assays above

Cc1c([N+](=O)[O-])cc2c(c1[N+](=O)[O-])C(C)(C)CC2(C)C
inactive: all assays above

O=C(O)CF
inactive: all assays above

CC(=O)CCc1ccc2c(c1)OCO2
inactive: all assays above

CCCCN(CC)C(=O)SCCC
inactive: all assays above

CCCCC(CC)COP(=O)(Oc1ccccc1)Oc1ccccc1 (stereo not given)
active: [3] 57.6 µM | [5] 6.77 µM | [10] 100 µM
inactive: all other assays above

OCC(F)(F)OC(F)(F)C(F)(F)OC(F)(F)CO
active: [5] 20 µM
inactive: all other assays above

CCCCOCCOP(=O)(OCCOCCCC)OCCOCCCC
inactive: all assays above

Oc1ccc(I)cc1
active: [5] 23.7 µM
inactive: all other assays above
